# PubChem BioAssay (EPA / NIEHS)
# Results filed as inconclusive are left out. Activity calls are given as the source filed them. How the source made its calls, unless noted: active means hit-call score of the fitted dose curve at least 0.9, where 1 is the maximum; inconclusive means response in the unintended direction; inactive means score below 0.9.
# What was measured:
# [1] = target: Retinoic acid receptor RXR-alpha (Homo sapiens) (UniProt P19793); test: ATG_RXRa_TRANS: Attagene TRANS-FACTORIAL HepG2 Assay for human Retinoid X Receptor alpha (RXRa) (AID 2283012)
# Summary of the method: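 Measures exogenous chimeric NR-GAL4 activity in transfected HepG2 liver cells after 24 h of dosing. Induced reporter mRNA was detected by RT-PCR with capillary electrophoresis, and gain of signal was analysed against DMSO.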
# [2] = target: human RAR-related Orphan Receptor gamma (RORg), RORC (gene 6097) (UniProt P51449); test: ATG_RORg_TRANS: Attagene TRANS-FACTORIAL HepG2 Assay for human RAR-related Orphan Receptor gamma (RORg) (AID 2283011)
# Summary of the method: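 HepG2 cells transiently transfected with GAL4-UAS reporter units and chimeric RORg-Gal4 construct; after 24 h chemical exposure, reporter mRNA measured by RT-PCR with fluorescent capillary electrophoresis, gain of signal fitted against DMSO.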
# [3] = target: human Retinoid X Receptor beta (RXRb), RXRB (gene 6257) (UniProt P28702); test: ATG_RXRb_TRANS: Attagene TRANS-FACTORIAL HepG2 Assay for human Retinoid X Receptor beta (RXRb) (AID 2283013)
# Summary of the method: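 Chimeric receptor-Gal4 activity was assessed in transiently transfected human HepG2 cells after 24 h exposure. Transcripts from GAL4-UAS reporters were quantified by fluorescent RT-PCR and capillary electrophoresis, with DMSO as negative control and baseline.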
# [4] = target: human Thyroid Receptor alpha (THRa1), THRA (gene 7067) (UniProt P10827); test: ATG_THRa1_TRANS: Attagene TRANS-FACTORIAL HepG2 Assay for human Thyroid Receptor alpha (THRa1) (AID 2283014)
# Summary of the method: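 HepG2 cells transiently transfected with chimeric NR-Gal4 and GAL4-UAS reporter units, dosed 24 h. Reporter mRNA quantified by RT-PCR, fluorescent labeling, HpaI digestion and capillary electrophoresis; gain-of-signal fit versus DMSO.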
# [5] = read-out: E-selectin (Homo sapiens) (UniProt P16581); test: BSK_3C_Eselectin: BioMAP Diversity Plus: 3C Assay for Eselectin Biomarker Activity (AID 2283015; active means hit-call score of the fitted dose curve at least 0.9, where 1 is the maximum; inactive means score below 0.9); details: primary human endothelial cells (HUVEC); actives raise or lower the signal
# Summary of the method: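 Primary human umbilical vein endothelial cells (3C system), read 24 h after compound addition; E-selectin measured by ELISA. Bidirectional curve fitting against DMSO baseline; cytotoxicity by parallel SRB total-protein staining.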
# [6] = read-out: Interleukin-1 alpha (IL1a), IL1A (gene 3552); test: BSK_BE3C_IL1a: BioMAP Diversity Plus: BE3C Assay for Interleukin-1 alpha (IL1a) Biomarker Activity (AID 2283016; active means hit-call score of the fitted dose curve at least 0.9, where 1 is the maximum; inactive means score below 0.9); details: primary human bronchial epithelial cells; actives raise or lower the signal
# Summary of the method: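 Signal from IL-1a ELISA, taken 24 h after chemical dosing of human bronchial epithelial cells, is compared with DMSO as baseline using bidirectional curve fitting.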
# [7] = read-out: Monocyte Chemoattractant Protein-1 (MCP1), CCL2 (gene 6347); test: BSK_3C_MCP1: BioMAP Diversity Plus: 3C Assay for Monocyte Chemoattractant Protein-1 (MCP1) Biomarker Activity (AID 2283017; active means hit-call score of the fitted dose curve at least 0.9, where 1 is the maximum; inactive means score below 0.9); details: primary human endothelial cells (HUVEC); actives raise or lower the signal
# Summary of the method: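 Human umbilical vein endothelial cells (3C system) exposed to chemicals for 24 h; MCP-1 quantified by ELISA against the DMSO baseline with bidirectional fitting, and parallel SRB staining used to assess cytotoxicity.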
# [8] = read-out: Monocyte Chemoattractant Protein-1 (MCP1), CCL2 (gene 6347); test: BSK_4H_MCP1: BioMAP Diversity Plus: 4H Assay for Monocyte Chemoattractant Protein-1 (MCP1) Biomarker Activity (AID 2283018; active means hit-call score of the fitted dose curve at least 0.9, where 1 is the maximum; inactive means score below 0.9); details: primary human endothelial cells (HUVEC); actives raise or lower the signal
# Summary of the method: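 Endothelial cells from umbilical vein were treated with test chemical, then after 24 h MCP-1 levels were quantified by ELISA; endpoint values came from bidirectional fitting with DMSO as baseline of activity.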
# [9] = read-out: Human Leukocyte Antigen - DR isotype (HLADR), HLA-DRA (gene 3122); test: BSK_3C_HLADR: BioMAP Diversity Plus: 3C Assay for Human Leukocyte Antigen - DR isotype (HLADR) Biomarker Activity (AID 2283019; active means hit-call score of the fitted dose curve at least 0.9, where 1 is the maximum; inactive means score below 0.9); details: primary human endothelial cells (HUVEC); actives raise or lower the signal
# Summary of the method: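 HUVEC monoculture, HLA-DR measured by ELISA 24 h after chemical dosing. Fitted bidirectionally against DMSO baseline; parallel SRB staining assessed cytotoxicity, with 3C proliferation read by SRB at 48 h.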
# [10] = read-out: Interleukin-8 (IL8), CXCL8 (gene 3576); test: BSK_3C_IL8: BioMAP Diversity Plus: 3C Assay for Interleukin-8 (IL8) Biomarker Activity (AID 2283020; active means hit-call score of the fitted dose curve at least 0.9, where 1 is the maximum; inactive means score below 0.9); details: primary human endothelial cells (HUVEC); actives raise or lower the signal
# Summary of the method: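 Endothelial primary cells of human umbilical vein origin are dosed with chemical; after 24 h the IL-8 biomarker is measured by ELISA, and concentration–response is fitted in both directions versus DMSO.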
# Chain of human Retinoid X Receptor beta (RXRb), RXRB (gene 6257) (P28702 whole entry, looked up, the tested form may be a part): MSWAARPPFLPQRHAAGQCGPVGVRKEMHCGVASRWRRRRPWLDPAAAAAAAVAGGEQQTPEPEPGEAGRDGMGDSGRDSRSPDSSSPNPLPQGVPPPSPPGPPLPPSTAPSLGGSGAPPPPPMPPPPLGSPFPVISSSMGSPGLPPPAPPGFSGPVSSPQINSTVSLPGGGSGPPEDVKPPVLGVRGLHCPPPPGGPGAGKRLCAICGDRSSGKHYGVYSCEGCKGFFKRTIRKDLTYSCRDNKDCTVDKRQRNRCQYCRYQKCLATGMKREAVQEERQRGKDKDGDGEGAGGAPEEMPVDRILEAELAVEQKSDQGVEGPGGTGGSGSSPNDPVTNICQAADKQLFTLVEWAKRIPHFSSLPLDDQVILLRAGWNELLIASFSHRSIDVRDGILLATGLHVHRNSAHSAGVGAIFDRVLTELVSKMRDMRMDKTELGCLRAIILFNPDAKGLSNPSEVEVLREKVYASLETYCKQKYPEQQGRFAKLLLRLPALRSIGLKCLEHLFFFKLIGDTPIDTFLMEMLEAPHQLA
# Chain of human Thyroid Receptor alpha (THRa1), THRA (gene 7067) (P10827 whole entry, looked up, the tested form may be a part): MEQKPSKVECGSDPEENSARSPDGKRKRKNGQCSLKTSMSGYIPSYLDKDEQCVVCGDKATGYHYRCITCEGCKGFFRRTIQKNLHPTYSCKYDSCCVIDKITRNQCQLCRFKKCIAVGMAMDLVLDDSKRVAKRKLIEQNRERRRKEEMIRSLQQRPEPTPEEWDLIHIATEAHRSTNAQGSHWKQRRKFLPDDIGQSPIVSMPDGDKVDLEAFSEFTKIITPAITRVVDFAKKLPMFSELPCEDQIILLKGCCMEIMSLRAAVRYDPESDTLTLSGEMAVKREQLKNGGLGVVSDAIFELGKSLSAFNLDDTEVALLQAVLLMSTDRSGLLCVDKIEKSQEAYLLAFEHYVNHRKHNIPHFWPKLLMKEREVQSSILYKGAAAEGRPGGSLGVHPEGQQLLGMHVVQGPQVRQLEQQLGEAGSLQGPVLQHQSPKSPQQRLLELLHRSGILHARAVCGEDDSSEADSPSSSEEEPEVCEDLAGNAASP
# Chain of Retinoic acid receptor RXR-alpha (Homo sapiens) (P19793 whole entry, looked up, the tested form may be a part): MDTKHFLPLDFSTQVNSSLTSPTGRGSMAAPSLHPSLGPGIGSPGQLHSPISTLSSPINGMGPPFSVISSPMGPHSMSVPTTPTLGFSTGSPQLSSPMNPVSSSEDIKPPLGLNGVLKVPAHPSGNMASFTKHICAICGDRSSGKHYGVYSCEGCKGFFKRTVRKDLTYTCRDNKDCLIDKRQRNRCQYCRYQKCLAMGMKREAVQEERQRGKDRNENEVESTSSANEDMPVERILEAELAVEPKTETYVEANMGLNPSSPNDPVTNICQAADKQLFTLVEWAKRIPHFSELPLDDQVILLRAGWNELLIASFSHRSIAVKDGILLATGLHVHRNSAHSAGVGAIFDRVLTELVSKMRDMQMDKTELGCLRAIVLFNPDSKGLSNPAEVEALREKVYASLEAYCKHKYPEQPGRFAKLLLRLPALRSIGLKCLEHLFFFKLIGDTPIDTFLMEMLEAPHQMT
# Chain of E-selectin (Homo sapiens) (P16581 whole entry, looked up): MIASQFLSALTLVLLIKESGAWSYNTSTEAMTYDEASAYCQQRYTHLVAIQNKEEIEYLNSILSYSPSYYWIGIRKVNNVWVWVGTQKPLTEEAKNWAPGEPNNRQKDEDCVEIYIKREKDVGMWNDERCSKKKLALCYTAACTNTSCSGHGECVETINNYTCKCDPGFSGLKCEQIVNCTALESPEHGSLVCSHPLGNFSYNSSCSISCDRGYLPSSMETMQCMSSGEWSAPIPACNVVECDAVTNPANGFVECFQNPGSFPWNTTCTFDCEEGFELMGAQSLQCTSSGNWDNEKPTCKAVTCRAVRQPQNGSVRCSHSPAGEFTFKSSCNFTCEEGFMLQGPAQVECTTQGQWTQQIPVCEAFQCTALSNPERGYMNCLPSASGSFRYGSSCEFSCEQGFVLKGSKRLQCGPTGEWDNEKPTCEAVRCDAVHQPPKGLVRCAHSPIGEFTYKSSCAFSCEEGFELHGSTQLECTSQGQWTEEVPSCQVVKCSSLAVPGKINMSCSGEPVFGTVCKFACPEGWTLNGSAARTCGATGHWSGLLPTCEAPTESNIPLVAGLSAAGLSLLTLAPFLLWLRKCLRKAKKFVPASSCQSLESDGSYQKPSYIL
# Chain of human RAR-related Orphan Receptor gamma (RORg), RORC (gene 6097) (P51449 whole entry, looked up, the tested form may be a part): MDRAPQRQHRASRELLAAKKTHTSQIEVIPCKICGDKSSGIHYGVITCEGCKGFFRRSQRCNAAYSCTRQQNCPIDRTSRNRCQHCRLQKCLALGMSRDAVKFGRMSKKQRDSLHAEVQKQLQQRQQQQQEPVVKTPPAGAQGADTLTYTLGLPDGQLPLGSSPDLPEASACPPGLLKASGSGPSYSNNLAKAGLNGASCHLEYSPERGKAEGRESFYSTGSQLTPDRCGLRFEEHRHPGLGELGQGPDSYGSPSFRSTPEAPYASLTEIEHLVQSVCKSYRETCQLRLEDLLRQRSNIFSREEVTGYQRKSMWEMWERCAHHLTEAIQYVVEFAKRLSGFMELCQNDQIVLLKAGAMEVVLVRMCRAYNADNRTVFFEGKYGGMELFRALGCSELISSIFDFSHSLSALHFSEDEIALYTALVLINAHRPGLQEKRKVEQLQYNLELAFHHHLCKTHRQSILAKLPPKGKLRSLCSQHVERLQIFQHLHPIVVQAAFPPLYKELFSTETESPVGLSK
structure (smiles),measurement,setting,value
Brc1cc(Br)c(Oc2c(Br)cc(Br)c(Br)c2Br)cc1Br,outcome,[1],inactive
FC(F)(F)N1C(F)(F)C(F)(F)OC(F)(F)C1(F)F,outcome,[2],inactive
same,outcome,[3],inactive
same,outcome,[4],inactive
O=C(O)c1cccc(C(=O)O)n1,outcome,[1],inactive
same,outcome,[3],inactive
FCOC(C(F)(F)F)C(F)(F)F,outcome,[1],inactive
CCOC(OCC)C(=O)c1ccccc1,outcome,[1],inactive
same,outcome,[3],inactive
CCN(CCC#N)c1ccccc1,outcome,[1],inactive
same,outcome,[3],inactive
C=CC(=O)OCC(CO)(COCC(COC(=O)C=C)(COC(=O)C=C)COC(=O)C=C)COC(=O)C=C,outcome,[1],inactive
same,outcome,[3],inactive
O=S(=O)(O)c1ccc2cc(O)ccc2c1,outcome,[1],inactive
same,outcome,[3],inactive
CCCCCCCCCCCCCCCCCC[N+](C)(C)Cc1ccccc1,outcome,[1],inactive
same,outcome,[3],inactive
same,AC50,[4],50 µM (active)
same,AC50,[5],2.68 µM (active)
same,AC50,[6],3.96 µM (active)
same,AC50,[7],0.716 µM (active)
same,AC50,[8],0.929 µM (active)
same,AC50,[9],0.515 µM (active)
same,AC50,[10],4.38 µM (active)
O=S(=O)(O)c1ccccc1,outcome,[1],inactive
same,outcome,[3],inactive
NS(=O)(=O)O,outcome,[1],inactive
same,outcome,[3],inactive
CC(=O)CC(C)C,outcome,[1],inactive
same,outcome,[3],inactive
CCOC=C(C(=O)OCC)C(=O)OCC,outcome,[1],inactive
same,outcome,[3],inactive
c1ccc(CNc2ncnc3c2ncn3C2CCCCO2)cc1 (stereo not drawn),outcome,[1],inactive
same,outcome,[3],inactive
C/C=C/C(=O)C1=C(C)CCCC1(C)C,outcome,[1],inactive
same,outcome,[3],inactive
same,outcome,[4],inactive
O=C(Nc1ccc(Cl)c(Cl)c1)c1cc(Cl)cc(Cl)c1O,outcome,[1],inactive
same,outcome,[3],inactive
same,AC50,[4],1.35 µM (active)
CCc1ccccc1O,outcome,[1],inactive
same,outcome,[3],inactive
same,outcome,[4],inactive
